According to PubChem BioAssay AID1851 (National Center for Advancing Translational Sciences (NCATS), 2009):
“And” between values parts separate entries of the source, which are not always exact repeats. Equal entries are not always repeated. In all, about 16,000 compounds went through this assay and about 5,800 (36%) were called active. About 23% were inconclusive and are not listed. The call rests on the fitted dose curve; in most records, active means well fitted curve in the direction sought with a large enough effect; inconclusive means small, poorly fitted or top-dose-only effect, or effect the other way; inactive means no such curve, though single readings can be large or run the other way. Some of the results follow. Where a structure was tested more than once in an assay, its records may differ in their call.

Each compound was assayed against Cytochrome P450 2C19 (Homo sapiens) (UniProt P33261) (assay: Cytochrome panel assay with activity outcomes). Conditions: recombinant CYP, pro-luciferin dealkylation, luminescence, p450-cyp2c19; series mostly up to 57.1 µM; activity, negative = inhibition: at the top concentration.
Cytochrome P450 2C19 (Homo sapiens), sequence (P33261 whole entry, looked up): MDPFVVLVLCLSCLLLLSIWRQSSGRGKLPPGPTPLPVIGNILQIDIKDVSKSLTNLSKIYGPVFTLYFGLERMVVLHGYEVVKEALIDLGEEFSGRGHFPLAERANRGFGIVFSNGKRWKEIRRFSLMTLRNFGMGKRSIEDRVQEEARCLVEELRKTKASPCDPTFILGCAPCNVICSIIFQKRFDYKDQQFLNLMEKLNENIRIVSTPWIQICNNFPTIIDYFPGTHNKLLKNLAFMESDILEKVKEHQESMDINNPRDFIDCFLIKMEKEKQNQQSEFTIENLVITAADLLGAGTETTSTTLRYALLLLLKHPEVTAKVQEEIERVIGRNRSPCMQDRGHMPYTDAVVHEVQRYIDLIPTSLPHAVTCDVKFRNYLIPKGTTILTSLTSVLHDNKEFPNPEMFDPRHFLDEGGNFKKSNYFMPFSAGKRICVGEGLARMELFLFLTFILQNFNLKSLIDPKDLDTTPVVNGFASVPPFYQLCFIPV
On the % scale 0 is the no-effect control and ±100 the full control effect.

activity, negative = inhibition, inactive:
COc1ccc(C(=O)NCCCN2CCOCC2)cc1OC -12.1%, COc1ccc(NC(=O)N2CCCC3(CCN(C(=O)c4cccc(F)c4)CC3)C2)cc1 -15.7%, CC(=O)N1CCC2(CCCN(Cc3ccccc3)C2)CC1 -2.53%, COC(=O)[C@H](CCSC)NC(=O)C/C=C\[C@@H](C)[C@@H](CO)OC -1.07% [at 11.4 µM], CCCCOc1cc(C(=O)NCCN(CC)CC)c2ccccc2n1 -23.7% [at 25.6 µM], CCOCC(=O)Nc1c(C(=O)Nc2ccccc2OC)oc2ccccc12 4.01%, c1ccc(/C(=N/Nc2nc3ccccc3s2)c2ccccn2)cc1 -42.9% [at 11.4 µM], CC[C@@]1(O)C(=O)OCc2c1cc1n(c2=O)Cc2cc3c(CN(C)C)c(O)ccc3nc2-1 -16.8% [at 11.4 µM], COc1ccc2c3c([nH]c2c1)[C@H]1C[C@@H]2[C@@H](C[C@@H](O)[C@H](OC)[C@H]2C(=O)O)CN1CC3 19% [at 11.4 µM], c1cncc(-c2cc(-c3cc(-c4cccnc4)n[nH]3)[nH]n2)c1 -4.18% [at 11.4 µM], COc1ccc(/C=N/NC(=O)c2cc(-c3ccc(C)cc3C)nc3ccccc23)cc1COC(C)=O -34.6%, Cc1ccc(CS(=O)(=O)CCC(=O)NCc2ccccn2)cc1 -22.8%, CCC(=O)Nc1nonc1-c1nc2ccccc2n1N(C(=O)CC)C(=O)CC -13.8%, O=C(c1cnccn1)N1CCC[C@@]2(CCN(c3ncccn3)C2)C1 19.2%, Cn1c(=O)c(-c2ccccc2)nc2cncnc21 -11.3%, COc1cccc(Cn2c(=O)c(-c3cccc(C#N)c3)nc3cnc(Nc4ccccc4)nc32)c1 -33.9%, CCNc1ncc2nc(-c3cccs3)c(=O)n(Cc3cccc(OC)c3)c2n1 -27.9%, COc1ccc(COC(=O)N/N=C2/C[C@@H](O)[C@@H](O)[C@@H]3[C@@H]4C(=O)N([C@@H](C)c5ccccc5)C(=O)[C@H]4CC[C@@H]23)cc1 -25.8% [at 11.4 µM], O=C(C[N+]1(c2ccccc2)CCOCC1)c1ccccc1 -17.3% [at 11.4 µM], COCCNC(=O)CCn1nc(-c2ccc(Cl)cc2)ccc1=O 3.18%, COc1ccc(NC(=O)N2CCC3(CC2)CCN(C(=O)c2ccco2)CC3)cc1 -11%, CCOC(=O)c1cccc(C(=O)OCC)n1 -3.88%, C=CCNC(=O)c1cccn1-c1ccsc1C(=O)OC -9.71%, CC(C)[C@H](NC(=O)OC(C)(C)C)[C@@H](O)CC(=O)OC(C)(C)C -17.9% [at 11.4 µM], Cc1ccccc1S(=O)(=O)O[C@@H]1NS(=O)(=O)c2ccccc21 24% [at 11.4 µM], O=C(O)CNC(=O)[C@@H](CS)Cc1ccccc1 55.1% [at 25.6 µM], Cc1ccc(-c2c(C#N)c(N)n(-c3ccccc3)c(=O)c2C#N)cc1 -29.3%, N[C@H](CCC(=O)NCS(=O)(=O)O)C(=O)O -6.82%, CC(C)NC1(C(N)=O)CCN(Cc2ccccc2)CC1 -1.03% [at 11.4 µM], CCCc1nnc(SCC(=O)O)n1/N=C/c1ccc2c(c1)OCO2 -17.5%, CN1CCN(c2ccc([N+](=O)[O-])cc2NC(=O)c2ccccc2Cl)CC1 -22%, C#CCCCO/N=C1/C[C@@H](O)[C@@H](O)[C@@H]2[C@@H]3C(=O)N([C@@H](C)c4ccccc4)C(=O)[C@H]3CC[C@@H]12 -27.9% [at 11.4 µM], O=S1(=O)N[C@H]2CC[C@@H]3NS(=O)(=O)N[C@H]4CC[C@H](N1)N4S(=O)(=O)N23 11.2% [at 11.4 µM], O=C(O)CNCCc1ccccc1 4.74% [at 11.4 µM], CC(C)NC(=O)c1ccccc1NC(=O)/C=C/c1ccc([N+](=O)[O-])cc1 -23.5%, NC(N)=NC[C@@H]1COC2(CCCCC2)O1 0.253% [at 25.6 µM], COc1ccc(OC[C@@H](CO)OC)cc1 28.9% [at 11.4 µM], CS(=O)(=O)N1CCC[C@@]2(CCN(C(=O)Nc3cccc(F)c3)C2)C1 -16.4%, Cn1cc[nH]c1=S -32.6% [at 25.6 µM], C=C(C)CN(CC#N)CC(=C)C 27.9% [at 11.4 µM], CN(C(=O)Cn1nnc(-c2cccc(C(F)(F)F)c2)n1)C1CCCCC1 7.73%, Cc1cccc(C)c1NC(=O)Nc1ccc(S(N)(=O)=O)cc1 23.1% [at 11.4 µM], Cc1cc([C@](C)(N)C(=O)O)ccc1P(=O)(O)O 0.228%, CC(C)C[C@H](NC(=O)[C@@H](O)[C@H](N)Cc1ccccc1)C(=O)O -31.5%, Cc1cc(N=Cc2c(CO)cnc(C)c2O)c(N=Cc2c(CO)cnc(C)c2O)cc1C.[Zn] -22.1% [at 11.4 µM], CO[C@@H]1COC(=O)C/C=C\[C@H](C)COC(=O)[C@H](C)NC(=O)C/C=C\[C@H]1C -28.2% [at 11.4 µM], COC(=O)c1cc(=O)[nH]c(=O)[nH]1 23% [at 11.4 µM], O=C(c1cccc(F)c1)N1CCC2(CC1)CCN(c1ccccc1)CC2 -28.2%, O=C(O)c1cccc(SSc2cccc(C(=O)O)c2)c1 -33.7% [at 11.4 µM]

AC50, inactive:
CC(C)NC[C@@H](O)COc1cccc2ccccc12, COc1ccccc1-c1nc(N(C)C)c2ccccc2n1

AC50, inactive and 15.8 µM (active):
Cc1cccc(C)c1NC(=O)C[N+](C)(C)C

AC50, active:
CC(=O)c1cc(CC=C(C)C)c(O)cc1O 2.82 µM, O=C(Nc1ccc(Cl)cc1)OCc1cc(-c2ccccc2)on1 0.447 µM, O=[N+]([O-])c1ccc(C=Nc2ccc(Cl)cc2Cl)s1 7.08 µM, N/C(=N\OC(=O)Cc1ccc(Cl)cc1)c1cccnc1 15.8 µM, CC(=O)N1CCN(C(=O)CC2OC(=O)c3ccccc32)CC1 (configuration not stated) 1.78 µM, Cc1c(C(=O)NCCC2=CCCCC2)cccc1[N+](=O)[O-] 10 µM, Cc1ccc2ccccc2c1CSc1nc(N)nc2c1ncn2CC(C)C 3.98 µM, Cn1cc(-c2nc3cnc(N4CCNCC4)nc3n(CCc3ccccc3)c2=O)c2ccccc21 2 µM, Oc1cccc(-c2nc3c4c(ncn3n2)-c2ccccc2CC42CCCC2)c1 25.1 µM, COCCNC(=O)[C@H](C)[C@@H]1C[C@@]1(C)[C@@H](NC(=O)OCc1ccccc1)c1ccccc1 3.16 µM, Nc1cc(Cl)ccc1Oc1ccc(Cl)cc1 0.562 µM, Nc1c(S(=O)(=O)c2ccccc2)c2nc3ccccc3nc2n1Cc1ccco1 7.08 µM, CCOC(=O)c1cc2c(ccn2C)n1CC(=O)N1CCCC(C)C1 (configuration not stated) 8.91 µM, Cc1ccc(NC(=O)c2nnn(-c3cc(C)cc(C)c3)c2N)cc1 3.98 µM, CC1=C(C(=O)Nc2cccnc2)C(c2cccnc2)n2nc(-c3cccs3)nc2N1 (configuration not stated) 11.2 µM, C[C@@H]1CC[C@H]2C(=O)NC[C@@H](O)CN2[C@@H]1c1ccc(Br)cc1 2 µM, CNC(=O)[C@H](C)[C@H]1C[C@]1(C)[C@H](NC(=O)OCc1ccccc1)c1ccccc1 1 µM, CN(C)c1ccc(-c2nc(-n3ccnc3)c3ccccc3n2)cc1 2.51 µM, CCCCCn1c(=O)c(C(=O)c2ccccc2)nc2ccccc21 2 µM, COc1ccc(-n2nnnc2/C=C\Nc2ccccc2C(=O)c2ccccc2)cc1 0.316 µM, N#Cc1cccc(-c2cncnc2NCc2cccs2)c1 7.94 µM, Cc1cccc(CNc2cc(-c3ccccc3Cl)ncn2)c1 10 µM, Cc1ccc(S(=O)(=O)N(CC(=O)N/N=C/c2ccc(F)cc2)c2cccc3cccnc23)cc1 1.12 µM, CN(Cc1ccco1)c1ncnc2ccc(-c3ccccc3C(F)(F)F)cc12 3.16 µM, CCOc1ccc(CC(=O)Nc2sc(Cc3ccccc3)c(C)c2C(N)=O)cc1OCC 4.47 µM, Cc1cccc(NS(=O)(=O)c2c(C)n[nH]c2C)c1 7.08 µM, CCCN1CCC(=NNC(=O)c2ccc(Br)o2)CC1 25.1 µM, CC(=O)Nc1ccc(NC(=O)Cn2c(-c3ccc(F)cc3)cnc2SCC(=O)Nc2c(C)cccc2C)cc1 1.58 µM, COc1cccc(OCC(=O)NN=C2c3ccccc3-c3ccccc32)c1 0.708 µM, COC(=O)c1cc(C#N)c(Oc2ccc(OC)cc2)nc1C 17.8 µM, Cc1ccccc1-c1nc(-c2ccc(NC(=O)c3cccs3)cc2)no1 2.82 µM, COCCCNC(=O)C(=O)N/N=C/c1ccc(OCC(=O)Nc2cccc(Cl)c2C)c(OC)c1 31.6 µM, Cc1cccc(C(=O)N2CCN(c3ccc([N+](=O)[O-])c(NCc4ccco4)c3)CC2)c1 7.94 µM, CC1=c2c(oc3cc(O)c(Nc4c(C)cc(O)cc4O)c(C)c23)=CC(=O)C1=Nc1c(C)cc(O)cc1O 3.16 µM, CC1CCN(C(=S)c2ccc(O)cc2)CC1 3.55 µM, Cc1ccccc1C(C(=O)NC1CCCC1)N(C(=O)Cc1cccs1)c1ccc2c(c1)OCCO2 (configuration not stated) 14.1 µM, Cc1cc(O)c(C(C)C)cc1N=Cc1ccccc1O 0.398 µM, COc1ccccc1-c1nccc(NCc2ccccc2)n1 7.94 µM, CCOc1ccc(-c2nnc3n2N=C(c2ccc(OC)cc2)CS3)cc1 4.47 µM, O=S(=O)(Nc1ccc2c(c1)OCCO2)c1cccc2cccnc12 3.55 µM
